Consider 5 compounds from PubChem BioAssay.

A short description of test [1]: optical density shifts of acrAB sulA E. coli – strain DRC41, OD650, 48 h, E. coli filamentation inducer project, primary screen (AID 1152).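 Note: E. coli MC1000 strain DRC41 lacking acrAB efflux pump and sulA.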 The settings on record: higher = more signal, called active from +8 up or from −8 down.
The nature of test [2]: probe aLefty1 binding on compound microarray – biochemical, small-molecule microarray, 635/667 nm fluorescence, primary screen (AID 1153).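 Note: score merges spot fluorescence with signal-to-noise ratio from the scanned slide images.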 The note with it: higher = more signal.
Test [3] can be described thus: plasmodial surface anion channel blockers, osmotic lysis – cell-based, P. falciparum Indochina, OD700, 1 h, primary screen (AID 1154). The note with it: P. falciparum Indochina infected RBC osmotic lysis, higher = more signal, called active from +8 up or from −8 down.
Test [4] is described as follows: plasmodial surface anion channel blockers, osmotic lysis – cell-based, P. falciparum Indochina, OD700, 2 h, primary screen (AID 1155).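 Note: lysis reports solute entry through the parasite surface anion channel PSAC.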 The note with it: P. falciparum Indochina infected erythrocytes, higher = more signal, called active from +8 up or from −8 down.
Test [5] in a line: changes in parasitized red cell lysis, either direction – P. falciparum Indochina, OD700, 3 h, PSAC antagonist project, primary screen (AID 1156). The settings on record: P. falciparum-infected erythrocytes, osmotic lysis, higher = more signal, called active from +8 up or from −8 down.
Test [6] can be described thus: plasmodial surface anion channel blockers, osmotic lysis – cell-based, P. falciparum Indochina, OD700, 18 h, primary screen (AID 1157). The note with it: P. falciparum Indochina infected erythrocytes, osmotic lysis OD700, 18 h; higher = more signal, called active from +8 up or from −8 down.
Test [7] in a line: S6 kinase pathway phospho-S6 level changes – cell-based, A549, cytoblot, luminescence, serum-stimulated, primary screen (AID 1158).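 Note: serum-stimulated A549 lung adenocarcinoma cells; signal is phosphorylated S6 detected by cytoblot immunostaining with HRP secondary.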 The settings on record: 5 h, higher = more signal.
In test [8] the target is NADPH oxidase 2 (Homo sapiens) (UniProt P04839). As to the kind of experiment: compounds shifting NOX2 Amplex Red fluorescence – cell-based, HEK293-NOX2, PMA-stimulated, NOX inhibitor project, primary screen (AID 1159). Note: test concentration not given here. The settings on record: 45 min, higher = more signal, called active from +8 up or from −8 down.
In test [9] the target is NADPH oxidase 4 (Homo sapiens) (UniProt Q9NPH5). As to the kind of experiment: compounds shifting NOX4 Amplex Red fluorescence – cell-based, HEK293-NOX4, tetracycline-induced, NOX inhibitor project, primary screen (AID 1160). The settings on record: HEK293-NOX4, Amplex Red H2O2 fluorescence, 45 min; higher = more signal, called active from +8 up or from −8 down.
Test [10] deals with NADPH oxidase 5 (Homo sapiens) (UniProt Q96PH1). As to the kind of experiment: compounds shifting NOX5 Amplex Red fluorescence – cell-based, HEK293-NOX5, NOX inhibitor project, primary screen (AID 1161). The settings on record: HEK293-NOX5, ionomycin, 45 min, higher = more signal.
Test [11] can be described thus: compound effects on lung adenocarcinoma cell viability – A549, calcein-AM fluorescence, 48 h, basal, profiling panel (AID 1162). Note: test concentration not given here. The note with it: higher = more signal.
Test [12] is described as follows: compound effects on differentiated 3T3-L1 adipocyte viability – cell-based, 3T3-L1 adipocytes, calcein-AM fluorescence, 48 h, basal, profiling panel (AID 1163). Note: test concentration not given here. The note with it: 3T3-L1 adipocytes viability, higher = more signal.
Test [13] in a line: compound effects on hepatocellular carcinoma cell viability – HepG2, calcein-AM fluorescence, 48 h, basal, profiling panel (AID 1164). Note: test concentration not given here. The settings on record: higher = more signal.
The nature of test [14]: compound effects on multiple myeloma cell viability – MM1S, calcein-AM fluorescence, 48 h, basal, profiling panel (AID 1165).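 Note: viability of MM1S multiple myeloma cells under basal unstimulated conditions; test concentration not given here.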 The settings on record: higher = more signal.
The nature of test [15]: calcein-AM signal in unstimulated myeloma cells – cell-based, calcein-AM fluorescence, 48 h, PK04 Diversity Set, profiling panel (AID 1166).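 Note: cells grown under basal conditions without added stimulus; test concentration not given here.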 The note with it: RPMI8226 myeloma viability, higher = more signal.
The nature of test [16]: JC-1 mitochondrial signal, unstimulated HepG2 cells – cell-based, JC-1 fluorescence, 24 h, 100 nL compound, profiling panel (AID 1167). Note: test concentration not given here. The settings on record: HepG2 mitochondrial potential, higher = more signal.
Test [17] can be described thus: JC-1 mitochondrial signal, unstimulated adipocytes – cell-based, JC-1 fluorescence, 3T3-L1 adipocytes, 24 h, 100 nL compound, profiling panel (AID 1168). Note: test concentration not given here. The note with it: JC-1 mitochondrial fluorescence, higher = more signal, called active from +8 up or from −8 down.
The nature of test [18]: JC-1 mitochondrial signal, unstimulated myeloma cells – cell-based, JC-1 fluorescence, RPMI8226, 24 h, 100 nL compound, profiling panel (AID 1169). Note: test concentration not given here. The settings on record: JC-1 mitochondrial potential fluorescence, higher = more signal.
The nature of test [19]: JC-1 mitochondrial signal, unstimulated MM1S myeloma – cell-based, JC-1 fluorescence, 24 h, 100 nL compound, profiling panel (AID 1170). Note: test concentration not given here. The settings on record: MM1S mitochondrial potential, higher = more signal.
A short description of test [20]: resazurin metabolic signal in A549 cells – cell-based, resazurin fluorescence, 24 h, PK04 Diversity Set, profiling panel (AID 1171). Note: test concentration not given here. The settings on record: A549 viability, higher = more signal, called active from +8 up or from −8 down. In general terms: Resazurin is reduced to fluorescent resorufin, in cell work by metabolically active cells.

Active and inactive are the calls of the source.

Chain of NADPH oxidase 2 (Homo sapiens) (P04839 whole entry, looked up): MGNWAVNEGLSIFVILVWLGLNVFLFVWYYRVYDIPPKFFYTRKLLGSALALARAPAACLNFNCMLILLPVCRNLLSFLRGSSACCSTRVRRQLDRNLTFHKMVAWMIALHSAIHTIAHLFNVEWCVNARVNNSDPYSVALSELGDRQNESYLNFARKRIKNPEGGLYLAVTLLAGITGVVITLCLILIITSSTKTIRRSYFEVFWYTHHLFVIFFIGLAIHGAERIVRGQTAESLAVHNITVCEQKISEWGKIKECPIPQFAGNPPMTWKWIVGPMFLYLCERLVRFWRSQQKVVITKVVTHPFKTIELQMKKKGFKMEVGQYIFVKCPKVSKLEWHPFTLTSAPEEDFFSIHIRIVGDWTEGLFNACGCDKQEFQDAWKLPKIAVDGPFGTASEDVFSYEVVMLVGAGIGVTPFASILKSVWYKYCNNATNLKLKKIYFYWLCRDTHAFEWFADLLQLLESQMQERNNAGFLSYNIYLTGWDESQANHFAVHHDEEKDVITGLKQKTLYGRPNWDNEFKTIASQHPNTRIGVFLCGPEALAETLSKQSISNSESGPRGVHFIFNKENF
Chain of NADPH oxidase 4 (Homo sapiens) (Q9NPH5 whole entry, looked up): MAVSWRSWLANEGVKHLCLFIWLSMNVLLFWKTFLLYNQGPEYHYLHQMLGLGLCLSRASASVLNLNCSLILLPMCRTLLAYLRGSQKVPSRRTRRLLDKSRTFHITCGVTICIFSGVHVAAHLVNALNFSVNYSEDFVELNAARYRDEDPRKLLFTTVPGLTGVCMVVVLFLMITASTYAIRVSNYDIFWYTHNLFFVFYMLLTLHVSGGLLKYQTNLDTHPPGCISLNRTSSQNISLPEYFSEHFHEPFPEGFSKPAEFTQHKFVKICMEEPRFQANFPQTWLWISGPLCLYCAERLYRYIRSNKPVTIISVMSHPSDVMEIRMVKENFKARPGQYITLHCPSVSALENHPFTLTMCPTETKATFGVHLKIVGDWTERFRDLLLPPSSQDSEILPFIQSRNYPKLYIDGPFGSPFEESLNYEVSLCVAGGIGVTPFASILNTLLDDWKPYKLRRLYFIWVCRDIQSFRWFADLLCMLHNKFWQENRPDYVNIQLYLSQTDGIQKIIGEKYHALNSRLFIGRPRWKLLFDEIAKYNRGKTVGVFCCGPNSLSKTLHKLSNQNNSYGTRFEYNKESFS
Chain of NADPH oxidase 5 (Homo sapiens) (Q96PH1 whole entry, looked up): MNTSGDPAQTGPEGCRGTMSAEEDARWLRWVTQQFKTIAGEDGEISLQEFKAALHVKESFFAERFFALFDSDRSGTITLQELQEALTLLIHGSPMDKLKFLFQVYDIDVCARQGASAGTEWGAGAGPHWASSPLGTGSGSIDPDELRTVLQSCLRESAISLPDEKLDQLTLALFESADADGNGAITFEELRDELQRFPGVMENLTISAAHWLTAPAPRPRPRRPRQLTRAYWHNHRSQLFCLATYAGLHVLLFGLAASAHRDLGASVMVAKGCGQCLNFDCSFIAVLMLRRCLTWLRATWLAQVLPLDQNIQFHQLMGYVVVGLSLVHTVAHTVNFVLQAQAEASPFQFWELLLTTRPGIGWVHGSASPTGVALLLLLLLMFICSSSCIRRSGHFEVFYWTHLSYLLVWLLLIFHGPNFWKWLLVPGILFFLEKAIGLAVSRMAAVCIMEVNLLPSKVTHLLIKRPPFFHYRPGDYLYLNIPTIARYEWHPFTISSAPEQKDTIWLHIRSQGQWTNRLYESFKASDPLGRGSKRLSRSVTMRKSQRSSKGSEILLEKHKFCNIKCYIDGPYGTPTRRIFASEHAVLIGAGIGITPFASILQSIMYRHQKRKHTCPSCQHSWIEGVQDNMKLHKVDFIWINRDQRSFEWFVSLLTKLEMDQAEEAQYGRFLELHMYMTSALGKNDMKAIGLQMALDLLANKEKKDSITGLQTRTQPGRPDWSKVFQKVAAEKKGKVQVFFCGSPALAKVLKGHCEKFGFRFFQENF

Take `C=C(C)[C@@H]1CC=C(C(O)C2C=CC3C(=O)N(c4ccccc4)C(=O)C3N2Nc2ccccc2)CC1` (stereo not given in full): the z-score in [1] is -0.59 (inactive); in [3], 8.1 (active); in [4] it was 2.94 (inactive); in test [5], 1.09 (inactive); in [6] it was 1.73 (inactive); in test [7], -0.798. Also, the z-score in [8] is -0.653 (inactive); in test [9], -3.06 (inactive); in test [10], -2.48; in test [11] it was 1.62; in test [12], -0.63; in test [13], 1.16. The z-score in test [14] was -0.646; in test [15], -1.05; in [16], -1.95; in test [17], -0.27 (inactive); in test [18] it was -0.45; in test [19], -0.31. Moreover, the z-score in [20] was 0.296 (inactive). In addition, the composite z-score in test [2] came out at 1.33.
In the case of `C=CCOC(=O)[C@H]1[C@@H]2C(=O)O[C@@H](c3ccccc3)[C@@H](c3ccccc3)N2[C@@H](c2ccc(OCCOC(=O)[C@H]3C[C@H]4C(=O)N[C@@H](CCCC[N+](C)(C)C)C(=O)N4[C@H]3c3ccc(O)cc3)cc2)[C@]12C(=O)Nc1ccc(I)cc12`, the z-score was -0.535 (inactive) in [1]; 3.9 (inactive) in test [3]; 1.69 (inactive) in [4]; -3.16 (inactive) in test [5]; 0.278 (inactive) in test [6]; -0.519 in test [7]. The z-score in test [8] is 0.595 (inactive); in test [9] it was 0.72 (inactive); in test [10], 0.895; in test [11], 0.191; in test [12] it was -0.113; in [13], 0.837. For the same compound, the z-score is -0.233 in [14]; -0.661 in [15]; 0.239 in test [16]; -0.672 (inactive) in test [17]; 0.0674 in test [18]; 0.17 in test [19]. Further, the z-score in test [20] was -0.0807 (inactive). For the same compound, the composite z-score in test [2] turned out to be 0.275.
On to `C=CCN1C(=O)[C@@]2(Cc3ccccc31)N=C(c1ccc(OCCCO)cc1)O[C@H]2c1ccccc1`, for which the z-score is 0.613 (inactive) in test [1]; 14.6 (active) in test [3]; 3.47 (inactive) in test [4]; 3.29 (inactive) in test [5]; 1.35 (inactive) in test [6]; 0.104 in test [7]. Moreover, the z-score in test [8] is -2.01 (inactive); in test [9], -0.253 (inactive); in test [10], -2.65; in [11] it was -0.914; in test [12], -0.107; in test [13], -1.38. Further, the z-score in [14] was -3.23; in test [15], -2.16; in test [16], -0.927; in test [17], 0.133 (inactive); in test [18] it was -0.942; in [19], -1.29. The z-score in [20] was -1.99 (inactive). In [2], this compound came in with a composite z-score of 0.481.
Take `CCc1cccc(NC(=O)O[C@H]2[C@H](OC(=O)Nc3ccccc3-c3ccccc3)[C@@H](OC(=O)Nc3ccccc3-c3ccccc3)[C@@H](OC)O[C@@H]2CO)c1`: the z-score in test [1] is -1.5 (inactive); in test [3], 3.37 (inactive); in [4] it was 0.995 (inactive); in [5] it was -0.975 (inactive); in test [6] it was 1.31 (inactive); in test [7], -0.84. In addition, the z-score in test [8] was -5.54 (inactive); in [9] it was -1.18 (inactive); in [10], -1.13; in test [11], -4.21; in test [12] it was 0.175; in test [13], -4.64. In addition, the z-score is -3.46 in test [14]; -4.11 in [15]; -1.11 in test [16]; 1.66 (inactive) in test [17]; -1.1 in test [18]; -1.91 in [19]. Also, the z-score in [20] was -6.15 (inactive). In [2], this compound gave a composite z-score of 0.419.
Take `COC(=O)[C@H](Cc1ccccc1)N1CC2=C[C@@H](C3CC3)n3c(=O)n(C)c(=O)n3[C@H]2[C@@H]1[C@@H](O)Cc1ccccc1`: the z-score was -1.32 (inactive) in test [1]; 11.5 (active) in test [3]; 2.35 (inactive) in [4]; 0.645 (inactive) in test [5]; 1.58 (inactive) in test [6]; 0.144 in [7]. In addition, the z-score in test [8] was -0.813 (inactive); in test [9] it was -0.218 (inactive); in test [10], -1.71; in test [11], 1.97; in test [12], -0.375; in test [13], 0.888. Also, the z-score was 0.378 in test [14]; -0.473 in test [15]; 1.49 in [16]; -1.06 (inactive) in test [17]; 0.223 in test [18]; -0.804 in test [19]. The z-score in test [20] was 0.138 (inactive). The composite z-score in test [2] was found to be 0.355.
